# Records with an inconclusive call do not appear. Entries that show only a call come without a potency. Calls of active or inactive are those of the source. Calls come from the whole dose curve; as a rule, active = well fitted curve in the direction sought with a large enough effect; inconclusive = small, poorly fitted or top-dose-only effect, or another doubt; inactive = no such curve, though single readings can be large; an effect the other way counts as inactive or inconclusive.
# Test: qHTS of pediatric cancer cell lines to identify multiple opportunities for drug repurposing: Confirmatory screen for RD cells (AID 1347124);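 note: cells exposed to compound for 48 h before viability readout; nearly all actives have a fitted effect of over 65% in size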
# Details: RD rhabdomyosarcoma cell viability; series mostly up to 45.9 µM
# Method in brief: (§1)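 Cells (500-1,000/well) in growth media were settled 5 h at 37 degrees C, then given compounds for 48 h. Viability was read as CellTiter-Glo luminescence. Primary runs used MIPE at 11 points (0.78 nM-46 µM) and NPC at 8 points (0.59 nM-46 µM); follow-ups used 11 points.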
# Potency is the fitted concentration of half-maximal effect.
row,Compound,Potency
1,C[C@@H]1O[C@@H](O[C@@H]2C=C3CC[C@@H]4[C@H](CC[C@]5(C)[C@@H](c6ccc(=O)oc6)CC[C@]45O)[C@@]3(C)CC2)[C@H](O)[C@H](O)[C@H]1O,0.0033 µM (active)
2,CN(C)C(=S)SSC(=S)N(C)C,16.5 µM (active)
3,C[C@@H]1C[C@@H]([C@H](O)CC2CC(=O)NC(=O)C2)C(=O)[C@@H](C)C1,2.61 µM (active)
4,ClC1=C(Cl)C2(Cl)C(CBr)CC1(Cl)C2(Cl)Cl (stereo not given),inactive
5,COc1ccc2c(C(=O)c3ccc(Cl)cc3)c(C)n(CC(=O)O)c2c1,inactive
6,CCCCCCCCC(=O)NCc1ccc(O)c(OC)c1,inactive
7,Cc1ccc([N+](=O)[O-])[c]2c1[O][Hg]2,0.827 µM (active)
8,CCCCCCCCCCCC[N+](C)(C)CCOc1ccccc1,18.5 µM (active)
9,CC[n+]1c(-c2ccccc2)c2cc(N)ccc2c2ccc(N)cc21,14.7 µM (active)
10,COC(=O)C1=CCCN(C)C1,inactive

# Test: qHTS of pediatric cancer cell lines to identify multiple opportunities for drug repurposing: Confirmatory screen for Rh18 cells (AID 1347125); note: nearly all actives have a fitted effect of over 55% in size
# Details: Rh18 rhabdomyosarcoma cells, viability; series mostly up to 45.9 µM
# Method in brief: as §1
row,Compound,Potency
1,CC1Sc2c(C(=O)O)c(=O)c3cc(F)c(N4CCNCC4)cc3n21 (stereo not given),inactive
2,CCc1ccc(C2CCNCC2)cc1,inactive
3,C[C@@H]1O[C@@H](O[C@@H]2C=C3CC[C@@H]4[C@H](CC[C@]5(C)[C@@H](c6ccc(=O)oc6)CC[C@]45O)[C@@]3(C)CC2)[C@H](O)[C@H](O)[C@H]1O,6.57 µM (active)
4,CN(C)C(=S)SSC(=S)N(C)C,0.585 µM (active)
5,CN1[C@@H]2CC[C@H]1CC(OC(=O)c1cc(Cl)cc(Cl)c1)C2 (stereo not given in full),inactive
6,ClC1=C(Cl)C2(Cl)C(CBr)CC1(Cl)C2(Cl)Cl (stereo not given),inactive
7,COc1ccc2c(C(=O)c3ccc(Cl)cc3)c(C)n(CC(=O)O)c2c1,inactive
8,CCCCCCCCC(=O)NCc1ccc(O)c(OC)c1,inactive
9,Cc1ccc([N+](=O)[O-])[c]2c1[O][Hg]2,5.22 µM (active)
10,CCCCCCCCCCCC[N+](C)(C)CCOc1ccccc1,20.8 µM (active)
11,CC[n+]1c(-c2ccccc2)c2cc(N)ccc2c2ccc(N)cc21,4.14 µM (active)
12,COC(=O)C1=CCCN(C)C1,inactive

# Test: qHTS of pediatric cancer cell lines to identify multiple opportunities for drug repurposing: Confirmatory screen for Rh30 cells (AID 1347126); note: nearly all actives have a fitted effect of over 55% in size
# Details: Rh30 rhabdomyosarcoma cell viability; series mostly up to 45.9 µM
# Method in brief: as §1
row,Compound,Potency
1,CCc1ccc(C2CCNCC2)cc1,inactive
2,C[C@@H]1C[C@@H]([C@H](O)CC2CC(=O)NC(=O)C2)C(=O)[C@@H](C)C1,0.737 µM (active)
3,CN1[C@@H]2CC[C@H]1CC(OC(=O)c1cc(Cl)cc(Cl)c1)C2 (stereo not given in full),inactive
4,ClC1=C(Cl)C2(Cl)C(CBr)CC1(Cl)C2(Cl)Cl (stereo not given),inactive
5,CCCCCCCCC(=O)NCc1ccc(O)c(OC)c1,inactive
6,CCCCCCCCCCCC[N+](C)(C)CCOc1ccccc1,16.5 µM (active)
7,CC[n+]1c(-c2ccccc2)c2cc(N)ccc2c2ccc(N)cc21,2.61 µM (active)
8,COC(=O)C1=CCCN(C)C1,inactive

# From PubChem BioAssay (NCATS)
